Broadly, the Inhibition is the relative decrease from the control value, in per cent. A high value points to a response far below the control.

The test system of this experiment is Plasmodium falciparum. The experiment in a line: GSK_TCMDC: Inhibition of Plasmodium falciparum 3D7 in whole red blood cells, using parasite LDH activity as an index of growth. Test compounds present at 2uM. Type of experiment: functional.
The molecule `Cc1noc(C)c1-c1ccc(C(=C2CCCCCC2)c2ccc(O)cc2)cc1` displayed an Inhibition of 100%. For `COc1ccc(C2N=C(N)N=C(N)N2c2ccc(Cl)cc2)cc1OC.Cl` (stereo not given) the value was 85%; for `N=C(N)Nc1nc(-c2cccc(NC(=O)NCCc3c[nH]c4ccc(OCc5ccccc5)cc34)c2)cs1`, 100%; for `CC1CN(Cc2ccc(-c3ccc(-c4nc5cc(F)ccc5[nH]4)cc3)cc2)CC(C)O1.O=C(O)C(F)(F)F` (stereo not given), 96%. The molecule `COc1ccc(NC(=O)/C=C/c2cc(Br)ccc2F)cc1OCCN(C(C)C)C(C)C.O=C(O)C(F)(F)F` returned an Inhibition of 100%. Molecule `COc1c(C2=CCN(CCCCNC(=O)c3ccc(-c4ccc(C#N)cc4)cc3)CC2)c(C)cc2c1C(C)(C)CCC2(C)C` returned an Inhibition of 92%. For `CS(=O)(=O)Nc1cccc(-c2cnc3[nH]cc(-c4cccc(CN)c4)c3c2)c1` the value was 96%. For `Cc1cccc(OCC2CCN(c3ncc(C(=O)NC4CC4)cc3Cl)CC2)c1` the value was 90%; for `Br.CCc1c(CCNCCCCCCNCCc2ccc(Br)cc2)ccc(O)c1O`, 95%. As to `FC(F)(F)c1ccc2[nH]ccc(=NN=CC=Cc3ccccc3)c2c1`, the Inhibition is on record as 82%.

Molecule `C=C[C@H]1CN2CC[C@H]1C[C@H]2[C@H](O)c1ccnc2ccc(OC)cc12.O.O=S(=O)(O)O` yielded an Inhibition of 97%. For `CN(C)CCCOc1cccc(NC(=O)Nc2ccc(-c3ccccc3)cc2)c1.O=C(O)C(F)(F)F` the value was 91%. Regarding `CN(C)c1ccc(CN2CCC(CNC(=O)c3cc(-c4cccc(F)c4)cs3)C2)cc1.O=C(O)C(F)(F)F` (stereo not given), the Inhibition came out at 96%. For `Cl.O=C(NCCCCN1CCC(c2ccc(OC(F)(F)F)cc2)CC1)c1ccc(NC(=O)c2ccc(Cl)cc2)cc1` the value was 99%. With `Cl.Oc1ccc(CCNc2nc(NCCCOc3ccccc3-c3ccc(C(F)(F)F)cc3)nc(N3CCNCC3)n2)cc1` the figure was 100%; with `COc1cc2ccccc2c(OC)c1CNCCCCCCNCc1c(OC)cc2ccccc2c1OC.CS(=O)(=O)O`, 93%; with `COc1ccc(-c2cc(C(=O)N[C@@H](Cc3ccccc3)C(=O)NCCN3CCCCC3)ccc2O)cc1`, 96%. With `CN(C)c1ccc(-c2ccc(C(=O)NC3CCN(Cc4ccc(F)cc4)CC3)s2)cc1.O=C(O)C(F)(F)F` the figure was 87%; with `O=C(Nc1ccc(-c2nc3ccccc3[nH]2)cc1)C1CCN(Cc2cccc(F)c2F)CC1`, 97%.

`COc1ccc(OC)c(NC(=O)CSc2nc(-c3ccccc3Cl)ns2)c1` came in with an Inhibition of 95%.

The molecule `COc1ccc(CN2CCCC(C(=O)c3ccc(C(F)(F)F)cc3)C2)c(O)c1` (stereo not given) registered an Inhibition of 98%. For `COc1ccc2nccc(N3CCC(NCCNS(=O)(=O)c4ccc5c(c4)NC(=O)CS5)C3)c2n1.Cl` (stereo not given) the value was 97%.

Turning to `COc1ccc(-c2cccc(NC(=O)c3ccc(F)cc3)c2)cc1CN1CCCN(C)CC1.O=C(O)C(F)(F)F`, the Inhibition came out at 100%. For `CCOC(=O)NOC(C(=O)O)c1ccccc1` (stereo not given) the value was 99%. With `Cc1cccc2nc(-c3cccc(-c4ccc(NC(=O)Nc5ccsc5)cc4)c3)[nH]c12` the figure was 100%; with `CN(Cc1ccc(-c2ccc(C(F)(F)F)cc2)cc1)C(=O)Cn1c(CCc2cccc(F)c2F)cc(=O)c2ccc(OCCCN3CCCCC3)cc21.O=C(O)C(O)C(O)C(=O)O`, 100%; with `CC(C)C[C@H](NC(=O)OC(C)(C)C)C(=O)Nc1ccc(Cc2ccc(NC(=O)[C@H](CC(C)C)NC(=O)OC(C)(C)C)cc2)cc1`, 94%. For `Cc1cccc2nc(-c3ccc(-c4ccc(NC(=O)Nc5ccc(F)c(F)c5F)cc4)s3)[nH]c12` the value was 100%. In the case of `Cc1cccc2nc(-c3ccc(-c4ccc(CN5CCN(CCC#N)CC5)cc4)cc3)[nH]c12.O=C(O)C(F)(F)F`, the Inhibition is 91%. With `COc1ccc(CCn2c(=N)c(C(=O)NCc3ccccc3)cc3c(=O)n4ccccc4nc32)cc1` the figure was 100%; with `CCCCN(CCCC)Cc1cc2ccccc2cc1O.Cl`, 100%.

`O=C(Nc1ccc2c(c1)CCN(C1CCC1)CC2)c1cn(-c2ccccc2)nc1-c1ccccc1.O=C(O)C(F)(F)F`: the Inhibition amounted to 100%.

`Cc1cc(NC2CCCC2)nc(Nc2ccccc2C)n1` displayed an Inhibition of 88%. For `Cc1ccc(Oc2ncccc2C(=O)Nc2cccc3cccnc23)c(C)c1` the value was 99%; for `O=C(Nc1cccc(-c2cccc(-c3ccc(F)cc3)n2)c1)c1ccc([N+](=O)[O-])o1`, 99%; for `Cc1cccc2nc(-c3ccc(-c4ccc(CNCC5CCCO5)cc4)cc3)[nH]c12.O=C(O)C(F)(F)F` (stereo not given), 100%.

Turning to `Cc1noc(-c2ccccc2)c1NC(=O)NC1CCN(CCCCCNC(=O)/C=C/c2ccc(Cl)c(Cl)c2)CC1`, the Inhibition is reported as 93%. For `COc1cccc2c(N/N=C/c3ccccc3[N+](=O)[O-])cc(C)nc12` the value was 99%; for `COc1cc(-c2nc(C(C)(C)CN)[nH]c2-c2ccncc2)ccc1Br.Cl`, 97%. With `CCC(C)CN1CCCN(c2ccc(NC(=O)c3cccs3)cc2)CC1.O=C(O)C(F)(F)F` (stereo not given) the figure was 91%.

These data come from ChEMBL document CHEMBL1157539, “Thousands of chemical starting points for antimalarial lead identification” (Nature, 2010).
